ASM inhibitor – Inhibitors of Secretory Acid Sphingomyelinase (S-ASM): qHTS; placental ASM, HMU-PC fluorogenic substrate, 60 min; Potency, µM (doses to about 57.5 µM), usual class: inhibitors; 340,000 compounds, 0.006% hits; AID 504937, 2011
Target sequence (P17405 47-631 limits assumed): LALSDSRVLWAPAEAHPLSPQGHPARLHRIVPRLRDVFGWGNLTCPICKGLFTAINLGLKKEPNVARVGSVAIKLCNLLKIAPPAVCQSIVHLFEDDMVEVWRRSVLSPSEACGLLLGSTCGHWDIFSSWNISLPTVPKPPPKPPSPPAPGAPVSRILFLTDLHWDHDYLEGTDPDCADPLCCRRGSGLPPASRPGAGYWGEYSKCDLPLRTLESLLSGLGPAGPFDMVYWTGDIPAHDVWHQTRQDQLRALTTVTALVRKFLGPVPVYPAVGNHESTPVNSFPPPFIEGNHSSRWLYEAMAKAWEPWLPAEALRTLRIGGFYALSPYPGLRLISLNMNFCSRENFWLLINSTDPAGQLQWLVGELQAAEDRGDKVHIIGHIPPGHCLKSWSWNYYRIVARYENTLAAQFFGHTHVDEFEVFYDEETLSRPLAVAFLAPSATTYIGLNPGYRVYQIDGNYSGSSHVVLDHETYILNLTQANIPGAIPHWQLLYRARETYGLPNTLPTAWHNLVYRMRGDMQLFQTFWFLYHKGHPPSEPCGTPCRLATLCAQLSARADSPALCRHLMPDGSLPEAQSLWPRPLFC
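Fluorogenic HMU-PC substrate (9 uM final) is turned over by placental ASM in 60 min at 37 C after a 10 min compound preincubation. Reaction ended by alkaline stop (pH 10), with fluorescence read at 386/447 nm.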
KB-3-1 cytotox – qHTS assay for MDR1-selective chemotherapeutics: Primary screen using the parental adenocarcinoma cell KB-3-1; Potency, µM (series often up to 46.1 µM), actives largely listed as cytotoxic; KB-3-1 viability, CellTiter-Glo ATP luminescence, 72 h; 400,000 compounds, 1.4% hits; also: nearly all actives have a fitted effect of over 60% in size
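Screening of KB-3-1 cells (DMEM, 10% FBS, phenol-red free) ran from lowest to highest compound concentration; after 72 h at 37 °C viability was read luminescently and curves fitted.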
SW480 rerep – A quantitative high throughput screen for small molecules that induce DNA re-replication in SW480 colon adenocarcinoma cells; Potency, µM (titrated, usually from 46.1 µM), most hits filed as activators; SW480 DNA re-replication, Hoechst DNA content imaging, 48 h; 340,000 compounds, 1.8% hits; also: nearly all actives have a fitted effect of over 55% in size
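Image-based read-out: total Hoechst fluorescence of nuclei (405 nm excitation, 500-530 nm emission), with hits raising the fraction of high-intensity nuclei. SW480 colon cells incubated 48 hr with compounds at 37 C.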
MCF10A rerep – A quantitative high throughput screen for small molecules that induce DNA re-replication in MCF 10a normal breast cells | MCF 10A DNA re-replication, Hoechst nuclear intensity, 48 h | 350,000 compounds, 2.9% hits | Potency, µM (doses to about 46.1 µM), hits mostly activators; also: nearly all actives have a fitted effect of over 50% in size
KB-V1 MDR tox – qHTS assay for MDR1-selective chemotherapeutics: Primary screen using the drug-selected MDR subline cells KB-V1 | KB-V1 MDR cells viability, CellTiter-Glo, 72 h | Potency, µM (titrated, usually from 46.1 µM), actives largely listed as cytotoxic | 400,000 compounds, 3.4% hits; also: nearly all actives have a fitted effect of over 60% in size
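KB-V1 MDR subline cells in DMEM (phenol-red free, 10% FBS) exposed to compounds in qHTS concentration series for 72 h at 37 degrees C. Viability read by CellTiter-Glo luminescence; concentration-effect curves fitted after normalization and correction.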
Giardia killer – Small Molecules that selectively kill Giardia lamblia: qHTS | AID 540267, 2011 | activity change, % at 7.66 µM, hits read low | 340,000 compounds, 0.15% hits | Giardia lamblia trophozoite viability; in the data active = activity change below about -80%; inconclusive = between about -30% and that limit;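 also: parasites exposed to compound for two days anaerobically before the ATP read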
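Luminescent ATP signal served as the viability read-out, measured 15-30 min after adding ATP detection reagent to trophozoites that had been incubated with compounds for 48 hrs at 37 deg C anaerobically at 100 cells/well.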
A number is an active result; i = inactive; ? = inconclusive; nt = not tested or not shown; [ ] = remark or other dose. Sampled rows, rich in hits. Any-hit rate of the full collection: about 6.9%. Unless noted, calls follow the shape of the dose curve; as a rule, active = well fitted curve in the direction sought with a large enough effect; inconclusive = small, poorly fitted or top-dose-only effect, or another doubt; inactive = no such curve, though single readings can be large; an effect the other way counts as inactive or inconclusive.

SMILES	ASM inhibitor	KB-3-1 cytotox	SW480 rerep	MCF10A rerep	KB-V1 MDR tox	Giardia killer
COc1ccc(CNC(=O)c2ccc3ccccc3n2)cc1OC	i	?	i	i	7.3µM	i
CC1=Nc2cc(C(=O)NCc3ccco3)ccc2Sc2ccc(C)cc21	i	?	1.3µM	1µM	0.58µM	i
CCOc1ccc(C(=O)c2ccc(OCC)c(N)c2)cc1N	i	?	?	18µM	i	i
CC(C)(C)CC(C)(C)NCC(O)COc1ccc2c(c1)CCC2 (configuration not stated)	i	20.6µM	?	?	?	i
CCN1CCN(c2nc(NCCO)c3ccccc3n2)CC1	i	i	i	i	i	?
CC1(C)CC(=O)C(C=Nc2ccc(O)cc2)=C(O)C1	i	i	i	i	i	i
CCN(CC)CCNC(=O)CSc1nc2nc(C)c(Cc3ccccc3)c(C)n2n1	nt	i	nt	nt	i	nt
O=[N+]([O-])c1cc([N+](=O)[O-])c(N2CCCCCC2)cc1NCCO	i	i	i	i	9.2µM	i
O=C/C(=C\Nc1ccccn1)c1nc2ccccc2o1	i	i	?	21µM	i	i
COc1ccccc1Nc1nc(-c2c(C)nc3ncccn23)cs1	i	?	?	i	7.3µM	i
Cc1cccc(C)c1NC(=O)CSc1nc2ccccc2c(=O)[nH]1	i	i	i	i	16.4µM	i
Cc1ccc(NC(=O)C(C)Sc2nc(-c3ccccc3)c(C#N)c(=O)[nH]2)c(C)c1 (configuration not stated)	nt	i	nt	nt	i	nt
COc1ccc(CNc2ccc3c(c2)ncn3-c2ccccc2OC)cc1	i	i	?	i	16µM	i
CCOc1ccc(S(=O)(=O)N(CC(=O)Nc2cccnc2)c2ccccc2)cc1	nt	i	nt	nt	?	nt
O=C(O)c1cc(S(=O)(=O)N(Cc2ccccc2)c2ccc(Cl)cc2)ccc1Cl	i	i	?	21µM	i	i
COc1ccc(CCNc2nc(-c3cccnc3)nc3ccccc23)cc1OC	i	i	?	?	8.2µM	i
COc1ccc(CCn2c(NN=C(C)C)nc3c2c(=O)[nH]c(=O)n3C)cc1	i	i	i	i	i	i
Cc1[nH][nH]c(=O)c1C(c1ccc(-c2ccc(Cl)c(Cl)c2)o1)c1c(C)[nH][nH]c1=O	i	i	i	2.91µM	i	i
CCOc1cc(/C=C/C(=O)O)ccc1OCCO	i	i	i	i	i	i
COc1ccc(CCNC(=O)c2cc3c(-c4ccc(OC)c(OC)c4)nn(C)c3s2)cc1OC	nt	i	nt	nt	?	nt
O=S(=O)(NCCc1csc(-c2ccc(F)cc2)n1)c1ccc(Cl)cc1	nt	?	nt	nt	i	nt
Cc1nc2ncccn2c1-c1csc(Nc2ccccc2)n1	i	i	i	i	i	i
Cc1ccc(S(=O)(=O)c2nc(Nc3ccccc3C#N)sc2Cl)cc1	i	i	i	i	i	i
CCCCc1ccc(NC(=O)CSc2nc(=O)n(CCN(CC)CC)c3c2CCC3)cc1	i	i	?	i	i	i
Nc1ccc2nc(SCc3ccccc3F)sc2c1	i	i	i	21µM	i	i
SMILES	ASM inhibitor	KB-3-1 cytotox	SW480 rerep	MCF10A rerep	KB-V1 MDR tox	Giardia killer
S=C(c1cccs1)N1CCN(c2ccccc2)CC1	i	i	i	i	i	i
Cc1ccc(S(=O)(=O)N(CC(=O)Nc2ccc(F)cc2F)Cc2ccc(F)cc2)cc1	nt	i	nt	nt	i	nt
CCc1ccc(NC(=O)CCC(=O)c2ccccc2)cc1	i	i	i	?	i	i
Cc1ccc(-c2nc(N/N=C/c3ccncc3)c3ccccc3n2)cc1	i	?	i	i	23.1µM	i
COC(C[C@H]1O[C@H]1[C@H](O)COCc1ccccc1)OC	i	i	i	i	i	i
CCCC1S/C(=N/N=C/c2ccc(OC)cc2)N(Cc2ccc(OC)cc2)C1=O (configuration not stated)	i	i	i	i	16.4µM	i
Cc1ccn2c(NCc3ccco3)c(-c3ccccc3)nc2c1	nt	nt	nt	nt	nt	i
Cc1ccc(C(O)(c2ccccc2)c2ccccc2C(C)N(C)C)c(C)c1 (configuration not stated)	i	i	i	i	18µM	i
CCCn1c(N)c(C(=O)CSc2nc(C)nc3sc(C)c(C)c23)c(=O)[nH]c1=O	i	i	i	i	i	i
NC(=O)c1c(NC(=O)C2CCCO2)sc2c1CCC2 (configuration not stated)	i	i	i	i	i	i
CCc1ccc(C(=O)Cn2ncc(Cl)c(Cl)c2=O)cc1	i	7.3µM	7.3µM	5.8µM	?	i
NC(=S)N/N=C/c1cccnc1	nt	nt	i	i	nt	nt
Nc1c(C(=O)c2ccc(F)cc2)oc2ccccc12	i	?	i	7.3µM	i	i
O=C(Nc1c(C(=O)Nc2ccc(F)cc2)oc2ccccc12)c1ccccc1F	nt	i	nt	nt	i	nt
CCN(C(=O)CSc1nc(-c2ccc(C(C)C)cc2)no1)c1ccccc1	nt	i	nt	nt	i	nt
O=C(CN(c1ccc(Cl)cc1)S(=O)(=O)c1ccc(Cl)c([N+](=O)[O-])c1)NCCc1ccccc1	i	i	i	3.7µM	i	i
CCOC(=O)Cc1c(C)nc2c(-c3ccccc3)cnn2c1C	i	i	?	1.3µM	i	i
COc1ccc(C(=O)NC(c2ccco2)c2cc(Cl)c3cccnc3c2O)cc1 (configuration not stated)	nt	i	nt	nt	?	nt
COc1ccc(C(NC(=O)c2cccnc2)c2cc(Cl)c3cccnc3c2O)cc1OC (configuration not stated)	i	?	?	13µM	6.5µM	i
CCC(=O)N1CCc2cc(S(=O)(=O)NC(CC(C)C)C(=O)N3CCc4ccccc43)ccc21 (configuration not stated)	i	i	?	i	13µM	i
CCN(C(=O)CSc1nnc(-c2cccs2)n1CC)C1CCS(=O)(=O)C1 (configuration not stated)	i	i	i	i	i	i
Cc1cccc(N2CCC(N3CCN(C4CCCCC4)C(CCO)C3)CC2)c1C (configuration not stated)	i	i	i	16µM	i	i
CC(=O)Nc1ccc(C2CC(c3ccc(Cl)cc3)=NN2c2ccccc2)cc1 (configuration not stated)	i	i	1.46µM	i	i	i
O=C(/C=C/c1ccc2c(c1)OCO2)c1ccccn1	i	?	i	i	i	i

Assay outcomes (PubChem)
